Measured values published in PMC4336329 (PLoS ONE, 2015).
The whole screen tested about 310,000 compounds, of which about 14,000 (4.5%) showed an effect of 50% or more. Effects have a minus sign here. The sample holds strong results, similar compounds and a random draw of the others, so the mix is not that of the screen.

target: human ether-à-go-go-related gene (hERG) potassium channel (human, UniProt Q12809); experiment: primary screen, population patch clamp on CHO cells stably expressing hERG; higher = less effect of the substance
Sequence (Q12809 whole entry, looked up): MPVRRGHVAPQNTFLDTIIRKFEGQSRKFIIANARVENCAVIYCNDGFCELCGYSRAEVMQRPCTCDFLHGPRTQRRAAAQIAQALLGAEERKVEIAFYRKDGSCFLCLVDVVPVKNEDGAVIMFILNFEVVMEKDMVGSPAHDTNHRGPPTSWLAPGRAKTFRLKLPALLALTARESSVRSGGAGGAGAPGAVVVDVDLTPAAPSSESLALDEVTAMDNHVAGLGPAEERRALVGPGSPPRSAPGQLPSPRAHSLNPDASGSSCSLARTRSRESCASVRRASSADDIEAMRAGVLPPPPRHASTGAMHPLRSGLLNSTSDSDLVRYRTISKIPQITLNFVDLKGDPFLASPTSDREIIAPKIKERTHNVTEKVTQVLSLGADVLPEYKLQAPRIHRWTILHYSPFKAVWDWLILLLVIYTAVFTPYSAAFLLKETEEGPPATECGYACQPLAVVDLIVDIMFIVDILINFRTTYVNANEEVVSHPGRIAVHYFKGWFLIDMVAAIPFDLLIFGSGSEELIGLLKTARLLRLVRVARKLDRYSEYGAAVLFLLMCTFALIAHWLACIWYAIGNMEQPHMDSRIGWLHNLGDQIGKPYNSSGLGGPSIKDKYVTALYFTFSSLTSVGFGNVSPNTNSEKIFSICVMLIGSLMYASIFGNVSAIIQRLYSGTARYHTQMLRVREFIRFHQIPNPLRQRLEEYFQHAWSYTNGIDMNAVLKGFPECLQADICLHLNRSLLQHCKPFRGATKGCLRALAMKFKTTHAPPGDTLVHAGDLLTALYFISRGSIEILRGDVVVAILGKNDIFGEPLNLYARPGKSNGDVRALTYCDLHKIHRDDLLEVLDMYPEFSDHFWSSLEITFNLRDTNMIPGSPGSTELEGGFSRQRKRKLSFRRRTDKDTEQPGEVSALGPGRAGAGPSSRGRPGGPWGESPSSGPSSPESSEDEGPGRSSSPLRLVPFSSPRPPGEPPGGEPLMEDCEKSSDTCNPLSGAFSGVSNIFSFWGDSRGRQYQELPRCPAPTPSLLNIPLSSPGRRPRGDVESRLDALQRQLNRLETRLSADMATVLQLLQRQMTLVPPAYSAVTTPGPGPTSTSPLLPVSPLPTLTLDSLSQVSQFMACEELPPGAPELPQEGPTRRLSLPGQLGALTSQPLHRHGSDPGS
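Further: peak tail current of the secondary pulse compared with the same well before compound.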

| SMILES | hERG current change (%, negative = inhibition) at 10uM [%] |
| --- | --- |
| COc1cccc(NC(=O)CSc2nc3c(sc4ccccc43)c(=O)n2CCCN2CCCC2)c1 | -69.8 |
| O=C(O)C(=O)O.O=C(c1ccco1)N1CCN(Cc2cccc3ccccc23)CC1 | -24.3 |
| Cc1noc(C)c1C(=O)NCCc1ccc(S(N)(=O)=O)cc1 | -23.7 |
| N/C(=N\N=C\c1ccco1)SC1CC(=O)N(c2ccccc2)C1=O (stereo not drawn) | 17.1 |
| Cn1cc(CN2CCC(n3nccc3NC(=O)CCOc3ccccc3)CC2)cn1 | 17.1 |
| CN(C)S(=O)(=O)c1ccc(N2CCCC2)c(C(=O)NC2CCC(O)CC2)c1 (stereo not drawn) | 13.2 |
| CCOC(=O)c1c(NC(C)=O)sc2c(OCCN(CC)CC)c(Br)ccc12 | -54.8 |
| O=[N+]([O-])c1ccc(CN2CCN(c3ncccn3)CC2)cc1 | -32.2 |
| CCOc1ccc(C(=O)Nc2nnc(S(=O)(=O)N(C)Cc3ccco3)s2)cc1 | 9.14 |
| CC(=O)Nc1ccc(CN2CCC(n3nccc3NC(=O)CCc3ccccc3)CC2)cc1 | -5.87 |
| Cc1cccc(NCc2ccccc2)c1 | 5.29 |
| CCC(CC)C(=O)N1CC(=O)Nc2ccc(C)cc2C1c1ccccc1 (stereo not drawn) | -38.1 |
| COc1ccccc1N1CCN(C(=O)c2ccc(-c3ccc(Cl)cc3)o2)CC1 | -7.22 |
| Cc1cc(S(=O)(=O)Nc2ccc3c(c2)n(C)c(=O)n3C)ccc1F | -0.399 |
| COc1cc(OC)cc(C(=O)N[C@H](C(=O)NCc2ccccc2)C(C)C)c1 | 7.08 |
| CC(C)(C)c1ccc(C(=O)N2CCN(S(=O)(=O)c3ccc(Br)s3)CC2)cc1 | 1.21 |
| O=S(=O)(Nc1nc2cc3c(cc2nc1Cl)OCCO3)c1ccccc1 | -15.5 |
| O=C(/C=C/c1ccc(Cl)cc1)NC(=S)NN1CCCCC1c1cccnc1 (stereo not drawn) | -67 |
| Cc1ccc(N2C(=O)CC(N3CCN(C4CCc5ccccc5C4)CC3)C2=O)cc1 (stereo not drawn) | -75.1 |
| COc1ccc(CCN=C(N)C(C)c2ccccc2)cc1OC.Cl (stereo not drawn) | 11.4 |
| Cc1nc(Nc2cccc(C(C)O)c2)c2nnn(Cc3ccc(F)cc3)c2n1 (stereo not drawn) | 5.08 |
| COc1ccc(OC2CCN(S(=O)(=O)c3ccc(C(C)=O)cc3)CC2)cc1 | -19.7 |
| CCOc1ccc2nc(SCC(=O)NCc3ccco3)sc2c1 | -29.8 |
| Cc1cc(C(=O)NCCCN2CCOCC2)n(-c2ccccc2)n1 | 19.3 |
| COc1ccccc1N1CCN(Cc2ccc(Br)cc2)CC1.O=C(O)C(=O)O | -70.3 |
| CCCCn1c(CN2CCN(CCO)CC2)nc2ccccc21 | -66 |
| O=C(NCCc1ccccc1Cl)C1CCC(=O)N(CCCc2ccccc2)C1 (stereo not drawn) | -34.1 |

| SMILES | hERG current change (%, negative = inhibition) at 10uM [%] |
| --- | --- |
| CC(=O)Nc1ccc2nc(NC(=O)c3ccc([N+](=O)[O-])s3)sc2c1 | 8.75 |
| Cc1ccc2cc(CN(CCN(C)C)C(=S)Nc3ccccc3)c(=O)[nH]c2c1C | -49.9 |
| COc1ccc(C(=O)COC(=O)c2cc(C)no2)c(OC)c1 | 12 |
| Cc1cccc(/C=N/NC(=O)c2cccc(NC(=O)c3ccccc3)c2)n1 | 0.172 |
| CCn1c(N2CCN(C(=O)NC3CCCCC3)CC2)nc2ccccc21 | -32.5 |
| COc1ccc(C(=O)Nc2cc([N+](=O)[O-])ccc2N2CCN(C)CC2)cc1 | -30.3 |
| Cc1ccc(C)c(OC(=O)C2CSC3(C)CCC(=O)N23)c1C (stereo not drawn) | -7.46 |
| O=C(NCCc1ccccc1)C1CCN(S(=O)(=O)c2ccc(-n3cnnn3)cc2)CC1 | -66.3 |
| O=C(Nc1ccccc1)OCC1CCCN2CCCCC12 (stereo not drawn) | -39.4 |
| CCOc1ccc(N(CC(=O)NCC2CCCO2)C(=O)CCC(=O)Nc2nccs2)cc1 (stereo not drawn) | 2.69 |
| O=C(COc1ccc([N+](=O)[O-])cc1)Nc1ccc(N2CCCC2)cc1 | 12.1 |
| O=C(/C=C/c1ccco1)NC1CCCC1 | 17.4 |
| COc1ccc2c(c1)C1C=CCC1C(c1cc3c(cc1Br)OCO3)N2 (stereo not drawn) | 1.4 |
| C=CCn1sc(N)c(C(=O)OCC)c1=S | 0.673 |
| Cc1cccc(C)c1NC(=O)CN1C(=O)COc2ccccc21 | 10.5 |
| Cc1cc(C(=O)NC2CC(C)(C)Cc3c2cnn3-c2ccc(F)cc2)no1 (stereo not drawn) | -32.8 |
| Cc1ccccc1C(=O)NC1CCN(Cc2nnnn2CCc2ccccc2)CC1 | -8.14 |
| O=C(c1ccco1)N1CCN(c2ccc([N+](=O)[O-])cc2Cl)CC1 | -71.4 |
| COc1ccccc1NC(=O)CN1CCC(c2nc3ccc(C)cc3[nH]2)CC1 | -57.7 |
| C[C@H]1CC[C@H]2C(=O)N3[C@H](c4cccc(N5CCCC5=O)c4)[C@@H](C)CC[C@H]3C(=O)N2[C@@H]1c1cccc(N2CCCC2=O)c1 | -56.3 |
| CCC(C)[C@H](NC(=O)OC(C)(C)C)C(=O)N/N=C/c1ccc2cc(OC)ccc2n1 (stereo partly drawn) | -13.7 |
| O=C(c1ccc(F)c(S(=O)(=O)N2CCOCC2)c1)N1CCN(c2ncccn2)CC1 | -4.06 |
| CC(C)CSc1nnc2c3ccccc3n(C)c2n1 | -11.9 |
| CCOc1ccc(C(=O)CCN2CCCCC2)cc1 | -19.7 |
| COC(=O)c1cc(S(=O)(=O)NCC2CCN(Cc3ccc(C)cc3)CC2)cn1C | -52 |
| COCCCNC(=O)c1cc(Sc2ccc(F)cc2)nc2ccccc12 | -26.9 |
| Cc1ccc(OCC(=O)N2CCc3ccccc3C2)cc1 | -3.37 |
